Where “and” joins values, the source holds several entries; their conditions need not be identical. Equal entries are not always repeated. Records with an inconclusive call do not appear. Where a call stands in place of a potency, no number is given. Some structures have more than one record in an assay (separate samples or runs), and their calls can disagree. Calls of active or inactive are those of the source. Unless noted, calls come from the whole dose curve; as a rule, active = well fitted curve in the direction sought with a large enough effect in the repeat runs; inconclusive = weak or mixed curves; inactive = no such curve, though single readings can be large; an effect the other way counts as inactive or inconclusive.
Columns and labels:
[1] = qHTS assay to identify small molecule antagonists of the sonic hedgehog signaling (Shh) pathway (AID 1259369; calls by dose curve; note: nearly all actives have a fitted effect of over 45% in size; note: potency is the fitted concentration of half-maximal effect)
Procedure, shortened: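 NIH/3T3-derived 3T3Gli1-Luc cells with stably integrated Gli1-Luc reporter were preincubated 4hr at 37 C, then given compounds in DMSO plus Shh conditioned medium and incubated 24hr. Firefly luciferase luminescence read after 30min reagent at room temperature.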

[2] = qHTS assay to identify small molecule agonists of the androgen receptor (AR) signaling pathway in the presence of an antagonist - cell viability counter screen (AID 1259379); note: nearly all actives have a fitted effect of over 25% in size; note: potency is the fitted concentration of half-maximal effect
Procedure, shortened: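 MDA-kb2 human breast carcinoma cells (stable MMTV-luciferase, AR/GR responsive) were seeded 3,000 cells/well, pre-incubated 5 hr at 37C without CO2, then given 3.0uM nilutamide and compounds at 15 concentrations for 16 hr. Viability was read by CellTiter-Fluor fluorescence.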

[3] = qHTS assay to identify small molecule agonists of the estrogen receptor beta (ER-beta) signaling pathway - cell viability counter screen (AID 1259380); note: nearly all actives have a fitted effect of over 30% in size; note: potency is the fitted concentration of half-maximal effect
Procedure, shortened: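 ER-beta-UAS-bla HEK293T cells in medium with 2% charcoal-stripped FBS were preincubated 6 hr at 37C, dosed with compound in DMSO for 16 hr, then after the bla read, CellTiter-Glo was added for 30 min at room temperature; luminescence recorded.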

[4] = qHTS assay to identify small molecule antagonists of the estrogen receptor beta (ER-beta) signaling pathway - cell viability counter screen (AID 1259382); note: nearly all actives have a fitted effect of over 55% in size; note: potency is the fitted concentration of half-maximal effect
Procedure, shortened: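 ER-beta-UAS-bla HEK293T cells (2,000/well, 2% charcoal-stripped FBS) were pre-incubated 6 hr at 37C, then given compound plus 1nM final 17-beta-estradiol for 16 hr. Viability was read in the same wells by CellTiter-Glo luminescence after 30 min at room temperature.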

[5] = biological target: Estrogen receptor beta (Homo sapiens) (UniProt Q92731); assay: qHTS assay to identify small molecule agonists of the estrogen receptor beta (ER-beta) signaling pathway (AID 1259377; active = well fitted activation curve with a large enough effect in the signal ratio in the repeat runs, not every such curve was filed as active; the % refers to the signal ratio)
Procedure, shortened: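 Beta-lactamase reporter readout: fluorescence of LiveBLAzer B/G FRET substrate after 2 h at room temperature, following 16 h compound treatment of ER-beta-UAS-bla HEK293T cells at 37C in 2% charcoal-stripped FBS medium.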

[6] = biological target: Estrogen receptor beta (Homo sapiens) (UniProt Q92731); assay: qHTS assay to identify small molecule antagonists of the estrogen receptor beta (ER-beta) signaling pathway (AID 1259378; active = well fitted inhibition curve with a large enough effect in the signal ratio in the repeat runs, not every such curve was filed as active; the % refers to the signal ratio; note: potency is the fitted concentration of half-maximal effect)
Procedure, shortened: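 Antagonist mode: compounds added to beta-lactamase reporter HEK293T ER-beta-UAS cells stimulated with E2 (1nM final), 16 hr at 37C. LiveBLAzer B/G FRET substrate, 2 hours room temperature, fluorescence read-out.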

[7] = biological target: Estrogen receptor (Homo sapiens) (UniProt P03372); assay: qHTS assay to identify small molecule agonists of the estrogen receptor alpha (ER-alpha) signaling pathway in the presence of an antagonist (AID 1259383; calls by dose curve; note: top concentration of the series differs between compounds; nearly all actives have a fitted effect of over 15% in size)
Procedure, shortened: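 VM7Luc4E2 cells (endogenous full-length ER-alpha, 4×ERE-luciferase) were precultured 5 days in phenol red-free medium with 10% charcoal-stripped FBS, given 10.0nM ICI-182,780 (final), then treated with compounds at 15 concentrations for 22hr at 37C; luminescence read with ONE-Glo.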

[8] = qHTS assay to identify small molecule agonists or antagonists of the thyroid stimulating hormone receptor (TSHR) signaling pathway - wild type cell line counter screen (AID 1259384; calls by dose curve; note: potency is the fitted concentration of half-maximal effect)
Procedure, shortened: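 Counter screen in untransfected Hek293: compounds (15-point titration, triplicate) plus phosphodiesterase inhibitor Ro20-1724 added after 18 h plating; 30 min RT. Intracellular cAMP via competitive d2/cryptate immunoassay, 1 h incubation.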

[9] = biological target: Thyrotropin receptor (Homo sapiens) (UniProt P16473); assay: qHTS assay to identify small molecule antagonists of the thyroid stimulating hormone receptor (TSHR) signaling pathway (AID 1259385; calls by dose curve; note: nearly all actives have a fitted effect of over 20% in size; note: potency is the fitted concentration of half-maximal effect)
Procedure, shortened: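 Antagonist mode: compound-treated TSHR-expressing HEK293 cells were stimulated with 1.5 ng/mL TSH (final) in presence of Ro20-1724 for 30 min at RT. HTRF cAMP detection after 1 h; each compound tested at 15 concentrations, triplicate.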

[10] = biological target: Androgen receptor (Homo sapiens) (UniProt P10275); assay: qHTS assay to identify small molecule agonists of the androgen receptor (AR) signaling pathway in the presence of an antagonist (AID 1259381; calls by dose curve; note: nearly all actives have a fitted effect of over 15% in size)
From the text: National Center for Advancing Translational Sciences [NCATS] NIH Chemical Genomics Center [NCGC] U.S. Environmental Protection Agency [EPA] National Institutes of Environmental Health Sciences [NIEHS] National Toxicology Program [NTP] Assay overview: Androgen receptor (AR) is an important member of nuclear receptor family. Its signaling plays a critical role in AR-dependent prostate cancer and other androgen related diseases. Considerable attention has been given in the past decades to develop methods to study and screen for the environmental chemicals that have the potential to interfere with metabolic homeostasis, reproduction, developmental and behavioral functions. Therefore AR binding assay for screening against androgen agonists and antagonists can be used to identify potential endocrine disruptors. MDA-kb2 cells (from ATCC, deposited by Wilson et al.) are human breast carcinoma cells that were stably transfected with a luciferase reporter gene under control of the MMTV promoter that contains response elements for both androgen receptor (AR) and glucocorticoid receptor (GR). This particular screening for measuring luciferase reporter gene activity using MDA-kb2 cells against Tox21 10K library compounds is a confirmation study on agonist mode screening in the presence of AR-antagonist compound (Nilutamide) at 3.0uM final concentration.
Assay Protocol Summary: MDA-kb2 cells (cells cultured without CO2) were dispensed at 3,000 cells/well in 4uL of culture medium into white wall/solid-bottom 1536-well plates (Corning Life Sciences, Corning, NY) using a Multidrop Combi (Thermo Fisher Scientific Inc., Waltham, MA) dispenser. The assay plates were incubated at 37C and 0% CO2 for 5hr. […] For luciferase read, 4uL/well ONE-Glo reagent (Promega Corporation, Madison, WI) was added to each well of the assay plates using FRD. After 30min incubation at room temperature, the luminescence signal was measured using a ViewLux plate reader (PerkinElmer, Shelton, CT).

Chain of Estrogen receptor beta (Homo sapiens) (Q92731 whole entry, looked up): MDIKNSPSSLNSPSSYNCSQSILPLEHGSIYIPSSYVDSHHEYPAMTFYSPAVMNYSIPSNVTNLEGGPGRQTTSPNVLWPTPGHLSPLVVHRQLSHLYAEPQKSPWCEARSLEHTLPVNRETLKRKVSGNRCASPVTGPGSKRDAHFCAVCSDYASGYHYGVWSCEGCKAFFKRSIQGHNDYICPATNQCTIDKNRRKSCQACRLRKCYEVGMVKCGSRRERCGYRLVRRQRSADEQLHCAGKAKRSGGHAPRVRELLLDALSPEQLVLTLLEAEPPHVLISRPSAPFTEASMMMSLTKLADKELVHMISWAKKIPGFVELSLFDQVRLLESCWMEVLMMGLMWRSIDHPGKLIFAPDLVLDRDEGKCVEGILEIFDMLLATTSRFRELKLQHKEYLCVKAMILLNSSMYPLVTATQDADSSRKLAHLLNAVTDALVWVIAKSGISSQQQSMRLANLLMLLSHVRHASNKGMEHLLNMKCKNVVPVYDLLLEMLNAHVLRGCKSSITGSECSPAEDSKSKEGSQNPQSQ
Chain of Thyrotropin receptor (Homo sapiens) (P16473 whole entry, looked up): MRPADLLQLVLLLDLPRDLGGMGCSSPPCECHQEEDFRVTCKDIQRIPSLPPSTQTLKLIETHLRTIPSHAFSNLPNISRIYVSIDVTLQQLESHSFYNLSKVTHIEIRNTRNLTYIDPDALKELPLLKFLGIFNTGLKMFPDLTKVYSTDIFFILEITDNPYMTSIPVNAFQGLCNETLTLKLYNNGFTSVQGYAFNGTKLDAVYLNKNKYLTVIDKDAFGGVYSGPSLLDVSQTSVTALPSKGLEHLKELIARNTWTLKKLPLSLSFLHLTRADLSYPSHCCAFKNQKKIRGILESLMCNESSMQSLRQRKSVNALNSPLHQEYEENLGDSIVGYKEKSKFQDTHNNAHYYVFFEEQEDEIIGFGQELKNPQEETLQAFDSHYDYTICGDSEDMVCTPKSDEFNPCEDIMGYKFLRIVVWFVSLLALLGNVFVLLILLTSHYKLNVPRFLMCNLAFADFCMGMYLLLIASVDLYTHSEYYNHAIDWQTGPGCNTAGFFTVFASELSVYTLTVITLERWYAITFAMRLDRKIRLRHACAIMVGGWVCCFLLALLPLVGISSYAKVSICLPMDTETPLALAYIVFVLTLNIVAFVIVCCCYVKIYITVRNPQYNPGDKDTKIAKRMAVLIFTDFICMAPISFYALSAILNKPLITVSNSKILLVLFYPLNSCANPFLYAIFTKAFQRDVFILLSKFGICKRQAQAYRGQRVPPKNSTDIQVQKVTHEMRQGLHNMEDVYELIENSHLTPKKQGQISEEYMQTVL
Chain of Estrogen receptor (Homo sapiens) (P03372 whole entry, looked up): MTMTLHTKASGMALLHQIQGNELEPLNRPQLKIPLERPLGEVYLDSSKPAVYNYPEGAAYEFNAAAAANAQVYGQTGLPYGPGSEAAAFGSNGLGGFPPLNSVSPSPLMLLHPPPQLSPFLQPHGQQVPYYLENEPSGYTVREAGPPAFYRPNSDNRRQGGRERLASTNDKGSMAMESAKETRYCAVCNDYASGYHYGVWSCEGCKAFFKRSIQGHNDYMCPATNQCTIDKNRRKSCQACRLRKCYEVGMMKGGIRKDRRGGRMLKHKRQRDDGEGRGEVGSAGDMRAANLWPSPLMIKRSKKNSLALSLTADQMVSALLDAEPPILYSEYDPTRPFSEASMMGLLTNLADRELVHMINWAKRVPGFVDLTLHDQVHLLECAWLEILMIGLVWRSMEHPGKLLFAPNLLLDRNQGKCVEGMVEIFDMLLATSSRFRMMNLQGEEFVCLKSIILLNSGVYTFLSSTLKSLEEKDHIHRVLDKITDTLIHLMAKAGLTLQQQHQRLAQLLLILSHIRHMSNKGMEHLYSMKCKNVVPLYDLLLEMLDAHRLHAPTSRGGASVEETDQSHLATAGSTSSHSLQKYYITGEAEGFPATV
Chain of Androgen receptor (Homo sapiens) (P10275 whole entry, looked up): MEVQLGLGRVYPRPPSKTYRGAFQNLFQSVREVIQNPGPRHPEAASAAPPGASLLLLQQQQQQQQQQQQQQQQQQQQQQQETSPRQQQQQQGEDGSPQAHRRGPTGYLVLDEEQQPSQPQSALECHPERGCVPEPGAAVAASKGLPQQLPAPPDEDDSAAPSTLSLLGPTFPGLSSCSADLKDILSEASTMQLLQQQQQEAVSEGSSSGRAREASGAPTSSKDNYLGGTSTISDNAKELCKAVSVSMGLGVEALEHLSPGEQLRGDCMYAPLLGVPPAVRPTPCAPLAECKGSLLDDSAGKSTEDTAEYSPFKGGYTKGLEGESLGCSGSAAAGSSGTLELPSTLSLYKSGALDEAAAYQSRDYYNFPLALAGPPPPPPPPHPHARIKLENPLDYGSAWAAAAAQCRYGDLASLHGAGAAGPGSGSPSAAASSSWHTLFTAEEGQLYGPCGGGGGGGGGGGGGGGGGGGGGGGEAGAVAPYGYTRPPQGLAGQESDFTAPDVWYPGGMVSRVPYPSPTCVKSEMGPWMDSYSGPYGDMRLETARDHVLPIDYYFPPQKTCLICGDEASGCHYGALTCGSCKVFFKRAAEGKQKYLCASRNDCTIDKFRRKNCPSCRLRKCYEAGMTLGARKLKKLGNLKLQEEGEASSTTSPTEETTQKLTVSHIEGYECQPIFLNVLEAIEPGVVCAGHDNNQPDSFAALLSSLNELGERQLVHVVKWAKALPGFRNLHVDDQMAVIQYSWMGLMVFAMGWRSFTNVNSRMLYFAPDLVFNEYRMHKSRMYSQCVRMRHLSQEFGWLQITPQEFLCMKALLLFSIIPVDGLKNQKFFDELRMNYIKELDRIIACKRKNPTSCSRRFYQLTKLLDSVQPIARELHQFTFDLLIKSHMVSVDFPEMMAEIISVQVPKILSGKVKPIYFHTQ

| Compound | Potency [1] | Potency [2] | Potency [3] | Potency [4] | outcome [5] | Potency [6] | Potency [7] | Potency [8] | Potency [9] | outcome [10] |
| --- | --- | --- | --- | --- | --- | --- | --- | --- | --- | --- |
| N#CS | inactive | inactive | inactive | inactive |  |  |  |  |  |  |
| O=S(=O)(O)O | inactive | inactive | inactive | inactive |  |  |  |  |  |  |
| CCCCn1cc[n+](C)c1 | inactive | inactive | inactive | inactive |  |  |  |  |  |  |
| CC[N+]1(C)CCCC1 | 39.5 µM (active) and inactive | inactive and 61.3 µM (active) | inactive | inactive |  |  |  |  |  |  |
| O=c1[nH]c(=O)n(Cl)c(=O)n1Cl | inactive | inactive | inactive | inactive |  |  |  |  |  |  |
| Nc1ccc(-c2ccc(N)cc2)cc1 | inactive | inactive | inactive | inactive | inactive | inactive | inactive | inactive |  |  |
| CCCC[n+]1ccc(C)cc1 | inactive and 24.2 µM (active) and 13.7 µM (active) | inactive | inactive and 60.8 µM (active) | inactive and 60.8 µM (active) |  |  |  |  |  |  |
| CCCC[n+]1ccccc1C | inactive | inactive | inactive | inactive |  |  |  |  |  |  |
| CCNc1nc(Cl)nc(NCC)n1 | 2.16 µM (active) and inactive | inactive | inactive | inactive | inactive | inactive | inactive | inactive | inactive |  |
| O=C(O)c1ccccc1O | inactive | inactive | inactive | inactive |  |  |  |  |  |  |
| O=C(O)CC(O)(CC(=O)O)C(=O)O | inactive | inactive | inactive | inactive |  |  |  |  |  |  |
| C[C@]12CCC(=O)C=C1CC[C@@H]1[C@@H]2CC[C@]2(C)C(=O)CC[C@@H]12 | 15.1 µM (active) and 13.7 µM (active) and inactive | inactive | 53.5 µM (active) and 54.5 µM (active) | 47.7 µM (active) and inactive | inactive | inactive | inactive | inactive | inactive |  |
| O=C(O)CCl | inactive | inactive | inactive | inactive | inactive | inactive |  | inactive | inactive |  |
| CCOP(=S)(OCC)Oc1ccc2c(C)c(Cl)c(=O)oc2c1 | 13.8 µM (active) | inactive | inactive | inactive | inactive |  |  | inactive | inactive |  |
| CCCC[N+]1(C)CCCC1 | inactive | inactive | inactive | inactive |  |  |  |  |  |  |
| COCC(=O)N(c1c(C)cccc1C)C(C)C(=O)OC (stereo not given) | inactive | inactive | inactive | inactive | inactive | inactive | inactive | inactive | inactive |  |

| Compound | Potency [1] | Potency [2] | Potency [3] | Potency [4] | outcome [5] | Potency [6] | Potency [7] | Potency [8] | Potency [9] | outcome [10] |
| --- | --- | --- | --- | --- | --- | --- | --- | --- | --- | --- |
| CCCCn1cc[n+](C)c1C | inactive | inactive | inactive | inactive |  |  |  |  |  |  |
| Cc1cc(Cl)ccc1OCC(=O)O | inactive | inactive | inactive | inactive |  |  | inactive | inactive | inactive | inactive |
| CCC(=O)C(CC(C)N(C)C)(c1ccccc1)c1ccccc1 (stereo not given) | 24.4 µM (active) and inactive | inactive | 54.7 µM (active) | inactive | inactive | inactive | inactive | inactive | inactive | inactive |
| CCn1cc[n+](C)c1C | inactive | inactive | inactive | inactive |  |  |  |  |  |  |
| O=C(O)COc1ccc(Cl)cc1Cl | inactive | inactive | inactive | inactive |  |  |  |  |  |  |
| OCCOc1ccccc1 | inactive | inactive | inactive | inactive | inactive | inactive | inactive | inactive | inactive |  |
| CC(=O)[O][Hg][c]1ccccc1 | 121 nM (active) and 61.1 nM (active) and 8.4 nM (active) | 4.29 µM (active) and 6.86 µM (active) and 7.5 µM (active) | 1.92 µM (active) and 3.86 µM (active) and 5.31 µM (active) | 3.04 µM (active) and 4.33 µM (active) and 8.41 µM (active) |  | 3.44 µM (active) | inactive | 2.07 µM (active) and 5.88 µM (active) and 4.92 µM (active) | 60.6 µM (active) and 68.6 µM (active) | inactive |
| CCCCCCn1cc[n+](C)c1 | 7.74 µM (active) and 89.9 nM (active) | 50.5 µM (active) [middle of 6 runs] | inactive | inactive |  |  |  |  |  |  |
| O=c1nc(O)n(Cl)c(=O)n1Cl | inactive | inactive | inactive | inactive |  |  |  |  |  |  |
| COP(=O)(OC)OC=C(Cl)Cl | inactive | inactive | inactive | inactive | inactive | inactive | inactive |  |  |  |
| CCCCCC[n+]1ccccc1 | 13.8 µM (active) and 17.3 µM (active) and inactive | inactive | inactive | inactive |  |  |  |  |  |  |
| CC(Cl)(Cl)C(=O)O | inactive | inactive | inactive | inactive | inactive | inactive | inactive | inactive | inactive |  |
| COc1ccccc1N | inactive | inactive | inactive | inactive |  |  |  |  |  |  |
| O=[N+]([O-])c1ccccc1O | inactive | inactive | inactive | inactive | inactive | inactive |  |  |  |  |
| CCCC[n+]1cccc(C)c1 | inactive | inactive | inactive | inactive |  |  |  |  |  |  |

Reference: PubChem BioAssay (Tox21)
